# Screens deposited in PubChem by National Center for Advancing Translational Sciences (NCATS).
# Pf Dd2 inh = Plasmodium falciparum Dd2 growth inhibition; P. falciparum Dd2 growth, SYBR Green, 72 h; Potency, µM (series often up to 28.9 µM), inactives show top-dose activity, negative = inhibition, usual class: inhibitors; actives 4.3% (n = 120,000); active means well fitted inhibition curve with a large enough effect;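 further: plate controls were DMSO vehicle for no effect and reference drug for full effect; nearly all actives have a fitted effect of over 65% in size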
#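 Readout: SYBR Green fluorescence, 485 nm excitation, 535 nm emission, after ~16 h lysis at 37C. Before that, Dd2-infected red cells (2.5% hematocrit) grew 72 h with compound, 29 uM top final concentration.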
# An asterisk follows results filed as active; i = inactive; [ ] = another dose, or the depositor's remark. This is one part of a sample in which hits are shown more often than they occur. Potency means the concentration at half of the fitted maximal effect.
SMILES,Pf Dd2 inh
COc1ccccc1NC(=O)Cn1nc2n(c1=O)CCCCC2,-23%
CC(C)(C)c1ccc(C(=O)N2C[C@@H](C(=O)O)[C@H](c3cccc(F)c3)C2)cc1,-16%
O=C(CN1CCCc2nc(C3CC3)ncc2C1=O)NCCN1CCOCC1,43%
COc1ccc(C[C@H](N)C(=O)NCc2c(C)ncc3c2CCNC3)cc1,-11%
COCCN(C)C(=O)c1cn(C2CN(C(=O)NCc3ccc(C)cc3)C2)nn1,28%
Cc1nc(N2CCCC2)ncc1C(=O)Nc1ccc(OC(F)(F)F)cc1,i
CCn1c2ccccc2c2cc(CN3CCN(Cc4cc(OC)c(O)c(OC)c4)CC3)ccc21,11µM*
O=C(NCC1CCCCC1)C1(CCO)CCN(c2ncccn2)C1 (configuration not stated),9%
CNC(=O)CCn1ncc2cc(OCc3ccccc3-c3ccccc3COC)ccc21,4µM*
COc1ccc(S(=O)(=O)N2CCCC(Cn3c(C4CC4)nc4cccnc43)C2)cc1 (configuration not stated),i
COC(=O)c1ccc(NC(=O)c2c(NCc3cccc(F)c3)sc3c2CCCC3)cc1,13µM*
CCOC(=O)c1c(C)[nH]c(C)c1S(=O)(=O)N(C)CC(=O)N1CCN(c2ccc(Cl)cc2)CC1,i
CCn1cc(S(=O)(=O)c2ccccc2)c(=O)c2cc(F)c(N3CCN(c4ccccc4)CC3)cc21,3.2µM*
COCCN1C(=O)c2ccccc2C(C(=O)NCc2ccc(F)cc2)C12CCCCC2 (configuration not stated),i
Cc1ccc(-n2cc(-c3ccccc3)c3c(N4CCC(C)CC4)ncnc32)cc1Cl,48%
COCC(=O)NCCC1CCN(C(=O)Nc2ccc(F)cc2)CC1,-11%
CC(C)NC(=O)CC1Sc2ncccc2N(C)C1=O (configuration not stated),3%
Cc1ccc(-n2c(C3CCN(C(=O)c4ccc5c(c4)OCO5)CC3)n[nH]c2=O)cc1,-24%
COc1ccc(C(=O)NCCc2ncc(C)n2Cc2ccc(F)cc2)cn1,-11%
O=C1OCCN1C1CCN(Cc2ccccc2)CC1,2%[44.1 µM]
COCCN1C(=O)CS(=O)C12CCN(C(=O)c1ccc3cc[nH]c3c1)CC2 (configuration not stated),6%
COc1ccc(NC(=O)c2ccc3c(c2)OCCN(c2ccccc2)C3)c(F)c1,10µM*
O=C(O)c1cccc(C(=O)N2C[C@@H]3C[C@H](C2)c2ccc(NC(=O)c4cccs4)c(=O)n2C3)c1,16%
COc1cccc(N2CC(C(=O)N3CCC(C(=O)N4CCOCC4)C3)NC2=O)c1 (configuration not stated),-7%
COc1ccc(Cl)cc1-c1nc(-c2nnn3c2COC(c2ccc(C)cc2)C3)no1 (configuration not stated),1%
SMILES,Pf Dd2 inh
COc1ccccc1NC(=O)C1=C(C)Nc2nc3ccccc3n2C1c1cccc(OC)c1OC (configuration not stated),i
CSc1cccc(NC(=O)C2CCN(c3nc4ccccc4[nH]3)CC2)c1,i
COc1cccc(C(=O)c2sc(Nc3ccc(F)c(Cl)c3)nc2N)c1,i
COc1ccc(OC)c(S(=O)(=O)N2Cc3ccccc3CC2C(=O)Nc2ccc(Cl)cc2)c1 (configuration not stated),i
Cc1cnc(C(=O)N2CCC(N3C[C@H](O)C[C@H]3C(=O)NC3CCCCC3)CC2)cn1,10%
COc1cc(Nc2nc(-c3ccccc3F)no2)cc(OC)c1OC,13µM*
CCc1cn(C[C@H](NC(=O)C(C)(C)C)C(=O)O)c(=O)[nH]c1=O,-11%[44.1 µM]
O=C(NCCN1CCCCC1)c1cc2c(s1)CCN(C(=O)c1ccc(Cl)cc1)C2,-5%
Cc1ccc2nc(C3CCCN(Cc4cccc(-c5cccnc5)c4)C3)[nH]c(=O)c2c1 (configuration not stated),6.3µM*
CCOC(=O)C1CCN(C(=O)c2ccc3c(c2)sc2nc(-c4ccc(OC)cc4)cn23)CC1,i
CS(=O)(=O)NC[C@H]1Cn2c(-c3ccc4c(c3)OCCO4)cnc2CO1,i
CS(=O)(=O)c1ccc(-c2cnc([C@@H]3COCCN3Cc3ccc(Cl)cc3)[nH]2)cc1,-5%[44.1 µM]
O=C(NCc1ccco1)c1ccc(Cn2c(SCc3ccccc3)nc3cccnc32)cc1,-18%
COc1ccc(C(=O)NC2CCCN(c3cc(-c4ccccc4)[nH]n3)C2)cc1 (configuration not stated),-23%
COc1ccc(OC)c(C2Nc3c(C)cc(C)cc3-c3cc(C)nn32)c1 (configuration not stated),0.25µM*
COc1ccc(Cn2c(C(=O)O)c(CNCc3ccco3)c3ccc(C)cc32)cc1,i
CCc1ccccc1NC(=O)COc1ccc(NC(=O)C2CC2)cn1,-2%
CN1CC(=O)N(c2ccccc2F)Cc2c(NCCc3ccc(Cl)cc3)ncnc21,i
Cc1ccc(C(=O)NC(C(=O)N2CCCC2)C2CCN(C(=O)c3ccc4c(c3)OCO4)CC2)cc1 (configuration not stated),i
O=C1OCC2(CCN([S+](=O)([O-])c3ccccc3)C2)N1CCN1CCOCC1 (configuration not stated),25%[44.1 µM]
